# Test results: ChEMBL document CHEMBL4513216, “Probing the Open Global Health Chemical Diversity Library for Multistage-Active Starting Points for Next-Generation Antimalarials” (ACS Infect Dis, 2020)
# About 8,600 (12%) of roughly 69,000 compounds showed an effect of 50% or more. The list comes from a sample in which strong results are over-represented; it also holds similar structures and randomly drawn compounds.
# Tested on: Plasmodium berghei
# Assay: Screen against P. berghei liver stage (PbLuc), transformed with Luciferase, at 10uM
# Format: functional, HepG2
# Conditions: tested at 10 uM
row,SMILES,INHIBITION [%]
1,CN(Cc1ccco1)[C@@H]1CN(Cc2cccnc2)C[C@@H]2CCCO[C@@H]21,30.4
2,CC(=O)N(C)Cc1ccccc1NCc1c(C)noc1C,-16.1
3,NC(=O)c1cc2c(nc1N1C[C@H]3OC(=O)N(C4CCCC4)[C@H]3C1)CCC2,5.05
4,CCSCCC(C)N(C)C(=O)c1ccc2nncn2c1 (stereo not given),34.7
5,O=C(N[C@@H]1CN(Cc2ccccc2)C[C@@H]2CCCO[C@@H]21)C1CC1,6.38
6,CCc1c(C(=O)NCC2CCS(=O)(=O)C2)cnn1-c1ccccc1 (stereo not given),4.71
7,O=C1CCN(C(=O)NCc2ccccc2Oc2ccccc2)CCN1,11.4
8,O=C(c1cc(C2CCCN(Cc3ccccn3)C2)no1)N1CCCC1 (stereo not given),7.52
9,CC(C)(C)Nc1c(C2CCN(C(=O)C(C)(C)C)CC2)nc2ccccn12,30.3
10,Nc1cccc(C2CN(C(=O)CN3CCOCC3)CCO2)n1 (stereo not given),36
11,COc1cc(CCC(=O)N2CCC(c3cnccn3)CC2)on1,36.15
12,O=C(CCN1CCCC1)Nc1c2c(cc3c1CCC3)CCC2,6.29
13,COCC(=O)N1CCC(C(=O)c2cc(C)cnc2N)CC1,58.1
14,O=C(c1ccc(-c2cccs2)cc1F)N1CCN(CCO)CC1,38.7
15,Cc1nn(C)c(C)c1OCC(=O)NCC(O)c1ccco1 (stereo not given),40.6
16,CCc1csc(C2CCCN(C(=O)c3ccnc(N(C)C)c3)C2)n1 (stereo not given),27.6
17,CCC(C)c1csc(NC(=O)Cc2csc(-c3nnc[nH]3)n2)n1 (stereo not given),93.4
18,O=C(Cn1cc(-c2ccccc2)ncc1=O)Nc1nc(C2CC2)n[nH]1,33.7
19,Cc1cc(NC(=O)NCC2COc3ccccc3C2)no1 (stereo not given),40
20,CCn1c(C2CCN(C(=O)CCc3cc(Cl)no3)CC2)nn(C)c1=O,0
21,Cc1nn2c(N3CCC(O)C3)cc(-c3ccccc3)nc2c1C (stereo not given),38.5
22,CN1CC[C@H]2[C@H](C[C@@H](CN3CCCC3)N2c2nccs2)C1,34.5
23,Cn1nc2c(cc1=O)CN(Cc1nc3ccccc3c(=O)[nH]1)CC2,9.04
24,CNC(=O)c1ccc(C(=O)N2CCC(Nc3cccnn3)CC2)cn1,-0.219
25,Cc1cc2c(=O)n3c(nc2s1)CCN(C(=O)c1ccn(C)n1)CC3,0.301
26,Cn1cc(C(=O)NCc2cn3c(n2)CN(CC2CCOC2)CC3)cn1 (stereo not given),-11.6
27,Cc1sc(CN)nc1-c1ccccc1,6.54

row,SMILES,INHIBITION [%]
1,CCCc1ccc(C(C)Nc2ncnc3c2CCNC3)cc1 (stereo not given),74.7
2,CO[C@H]1CN(Cc2nc3ccccc3n2C)C[C@@]12CCCO2,25.64
3,CC(NC(=O)N1CCN(c2nccs2)CC1)c1nncn1C (stereo not given),-15.5
4,CCn1ccc(C(=O)N2CCCN(Cc3ccccc3F)CC2)cc1=O,73.4
5,O=C(c1cnn(-c2ccccc2F)c1)N1CCN(CCO)CC1,-10.3
6,CCCc1n[nH]cc1C(=O)NCC1COc2cc(OC)ccc2C1 (stereo not given),-3.83
7,CC(=O)NCCNC(=O)c1ccc(C)c(-n2cccc2)c1,10.7
8,CN1CCN(S(=O)(=O)NCC2COc3ccccc3C2)CC1 (stereo not given),-22.1
9,COc1cccc(CN(C)CC2=Nc3ccccc3S(=O)(=O)N2)c1,69.7
10,COc1ccc(NC(=O)CSc2nc(C)cc(C)n2)cn1,-5.69
11,c1cc(CO[C@@H]2CN(Cc3ccoc3)[C@@H]3CCCO[C@@H]32)ccn1,47.5
12,CN1CCC(c2cccc(Cc3ccc(C(F)(F)F)cc3)n2)CC1,85.7
13,COc1cc(N2C[C@H]3CCN(CCN4CCCC4)C[C@H]3C2)ncn1,52.6
14,CNCc1ccc(OCc2ccc3c(c2)OCCO3)cc1,-0.621
15,c1csc(CN2CCn3c(Cn4cncn4)cnc3C2)c1,20.6
16,CC(c1nc(C2CC2)no1)N(C)Cc1ccc2c(c1)OCCO2 (stereo not given),12.3
17,CC(NC(=O)N1CCCN(C)CC1)c1ccc(S(N)(=O)=O)cc1 (stereo not given),-5.22
18,CCn1nc(C)c(CNC(=O)c2nnc3ccccc3n2)c1C,58.2
19,Cn1nc(CNC(=O)c2cccc(C(F)(F)F)c2)c2c1CCOC2,15.9
20,Cc1oc(-c2cccs2)nc1C(=O)N(C)C1(C#N)CCC1,-11.6
21,Cc1nc2sccn2c1C(=O)N1CCc2c(nc(N)[nH]c2=O)C1,-31.6
22,Cc1cc(C(=O)N2CCn3cc(CN4CCN(C)CC4)nc3C2)no1,32.2
23,Cc1ccccc1C1(CNC(=O)NC(C)c2nncn2C)CC1 (stereo not given),40.2
24,c1csc(CN(Cc2ccsc2)CC2CCCO2)n1 (stereo not given),-12.2
25,NC(=O)CCn1cc(CNCCCc2csc(N)n2)c2ccccc21,29
26,COCC(C)NC(=O)N1CCN(S(C)(=O)=O)CC1 (stereo not given),5.91
27,COc1ccccc1OCCCn1c(C)c(C)oc1=O,-10.2

row,SMILES,INHIBITION [%]
1,CCC(CO)N(Cc1ccsc1)Cc1ccccc1C#N (stereo not given),37.6
2,NC(=O)Nc1cccc(Oc2ccccn2)c1,-1.58
3,Cn1c(N)c2c(=O)n(C)c(-c3ccccc3)cc2c(C#N)c1=O,0.868
4,CCOc1nn(CC)cc1-c1nnc(SCC)n1C,15
5,CCn1c(CN(C)C(=O)c2ccc(O)nc2)nc2ccccc21,-82.4
6,CCC[C@H]1CN(CCS(C)(=O)=O)C[C@@H]1NC(=O)c1cccnn1,-25.2
7,CCN(CC)Cc1cn2c(n1)CN(Cc1c(C)noc1C)CC2,16.6
8,Cc1cccc(CN2C[C@@H]3CCCO[C@@H]3[C@H](Nc3ccccn3)C2)n1,25.3
9,CC(CNC1CCN(Cc2ccncc2)CC1)c1ccc(F)cc1F (stereo not given),-0.275
10,CCN(C(=O)c1cccc2c1OCO2)c1ccc(Br)cn1,2.65
11,COc1ccc(C2CCCN2c2nnc(C)s2)c(OC)c1 (stereo not given),15.5
12,Cc1nc(C)n(CC2CCCN2Cc2nnc(-c3ccco3)o2)n1 (stereo not given),50
13,O=C(Nc1cccnc1)C1Cc2nc(-c3ccsc3)sc2N1CC1CC1 (stereo not given),60.9
14,Cn1ccnc1CN1CCCC1Cn1cccn1 (stereo not given),-14
15,COc1ccc2nnc(C(=O)NC3CCCC3)nc2c1,-65.8
16,Cc1ccc(Oc2ncccc2C(=O)N(C)CC2OCCO2)c(C)c1,-17.2
17,Cc1ccc(NC(=O)C2CSCN2C(=O)c2cccnc2)c(C)c1 (stereo not given),0.8
18,O=C(c1cc(C2CC2)nc2onc(-c3ccccc3)c12)N1CC(O)C1,44.3
19,COc1cc(CCC(=O)NC(C)(C)C)ccc1OCC(F)(F)F,-17.4
20,Cc1nc(C)n(CC2CCCN(CC(=O)Nc3cccnc3)C2)n1 (stereo not given),57.2
21,CC(C)c1ncc2c(n1)CN(CC(=O)Nc1ccc(Cl)cn1)CC2,0.914
22,Cc1cccc(-c2noc(CN3CCn4c(nnc4C4CC4)C3)n2)c1,-14.8
23,CNc1cc2c(nn1)CCN(C(=O)c1ccc(-n3cccn3)nc1)C2,35.7
24,Cc1csc(C2CCCCN2C(=O)c2cc(C(C)C)[nH]n2)n1 (stereo not given),70.8
25,COCC(=O)NCCC(=O)N1CCN(S(=O)(=O)c2ccc(Br)cc2)CC1,68.4
26,O=C(c1cocn1)N1C[C@@H]2COC[C@]2(COc2cccnc2)C1,43.9
27,CCn1ncc2[nH]c(-c3cc4c(cc3OC)OCO4)nc21,-7.2

row,SMILES,INHIBITION [%]
1,O=C(O)[C@]12CCCN(C3CCOC3)C[C@H]1CN(c1ncccn1)C2 (stereo not given in full),31.2
2,CN(C)Cc1cn2c(n1)CN(C1CCOC1)CC2 (stereo not given),-4.32
3,O=C1CC(NCc2cnc(-c3cccs3)nc2)CN1c1ccccc1 (stereo not given),8.92
4,Cc1noc(C)c1S(=O)(=O)N(C)Cc1nn(C)c(Cl)c1Cl,15.9
5,CS(=O)(=O)CCOCCNc1ccc(Br)cn1,-3.08
6,Clc1cccc(N[C@H]2CCCN[C@H]2Cc2ccccc2)c1,91.6
7,CCn1cnnc1CNC(=O)NCC(C(C)C)N1CCOCC1 (stereo not given),56.8
8,NC(=O)c1ccnc(N2CCCC(CO)(Cc3ccc(F)cc3)C2)c1 (stereo not given),43.5
9,CC(c1ccco1)N(C(=O)Cn1nc2n(c1=O)CCCCC2)C1CC1 (stereo not given),5.94
10,CN(C)c1nccnc1N1CC[C@@]2(O)CCNC[C@H]2C1,15.8
11,COCc1ncn2c1CN(C(=O)c1ccc3ccccc3n1)CC2,-6.3
12,Cc1cc(N2CCC(n3cc(CN4CCC[C@@H]4CO)nn3)CC2)ccn1,68.9
13,Cc1noc([C@@H]2C[C@@H]3CCN(CC4CCOCC4)C[C@H]3O2)n1,-23.4
14,c1cncc(-n2cnnc2CCCN2CCOCC2)c1,3.69
15,CNc1ncc(-c2csc(NC(=O)C[C@H]3COCCN3)n2)cn1,24.8
16,CN(C)c1cccc(C2CCN(c3ncccn3)CC2)n1,48
17,CC(Cn1cccn1)NC(=O)N(C)Cc1ccc(C(N)=O)cc1 (stereo not given),14.3
18,Cc1ccccc1CN(C)CC(O)COCc1ccccc1Cl (stereo not given),60
19,Cc1cccc(C(=O)N2CCSCC2)c1NC(=O)c1ccsc1,1.56
20,Cc1ccsc1CN(CCCO)Cc1nc2ccccc2[nH]1,23.2
21,CCOCCCNC(=O)Nc1ccc(F)c(C(N)=O)c1,7.67
22,COCCN1C[C@@H](c2ccccc2)[C@@]2(CCN(CC(=O)N(C)C)C2=O)C1,-4.82
23,Cc1cc(C(=O)NCc2cc(C)oc2C)no1,-13
24,CCN(Cc1cc(Cl)ccc1OC)Cc1cc(C)nn1C,57.9
